According to PubChem BioAssay (NCI):
This is part of a sample that, as a whole, favours compounds with a hit. Of some 83,000 tested, about 20% had one in any assay.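 In brief: 96-well plates, 48 h treatment, single concentration, percent growth endpoint.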 A number with no mark means an inactive call. Calls of active or inactive are those of the source. How the source made its calls: active means growth percent below 10; inactive means the rest.

Experiments:
Assay in all cases: NCI-60 one-dose screen, 48 h (100 = growth as untreated, 0 = no growth, -100 = all killed)
Settings in all cases: 10 µM
T-47D breast = system: T-47D breast
BT-549 breast = system: BT-549 breast
MDA-MB-435 melanoma = system: MDA-MB-435 melanoma
SW-620 colon = system: SW-620 colon
MCF7 breast = system: MCF7 breast
HCT-116 colon = system: HCT-116 colon
HCC-2998 colon = system: HCC-2998 colon
KM12 colon = system: KM12 colon
MDA-MB-468 breast = system: MDA-MB-468 breast

Row | SMILES | growth (T-47D breast) | growth (BT-549 breast) | growth (MDA-MB-435 melanoma) | growth (SW-620 colon) | growth (MCF7 breast) | growth (HCT-116 colon) | growth (HCC-2998 colon) | growth (KM12 colon) | growth (MDA-MB-468 breast)
1 | COc1cnc2c(c1)C(=O)c1c-2n(CCCNC(C)C)c(=O)c2cc(OC)c(OC)cc12 | 36.2% | 56.4% | 44% | -24.9% (active) | 11.8% | 25.5% | 48.9% | 29.5% | 8.82% (active)
2 | COc1ccc(CCN2C(=O)/C(=C/c3csc(C#N)n3)SC2=S)cc1 | -5.27% (active) | -44.6% (active) | -23.6% (active) | -14.6% (active) | -0.841% (active) | -63.2% (active) | -32.8% (active) | -61.4% (active) | -67.2% (active)
3 | CN1CCN(c2ccc(Nc3nc(NCCCNC(=O)c4ccc(F)cc4)c4sccc4n3)cc2)CC1 | 51.5% | 108% | 51.1% | 58.3% | 31% | 33.5% | 66.4% | 53.7% | 59.1%
4 | O=C(CSc1nnc(-c2c[nH]c3ccccc23)n1-c1ccccc1)Nc1ccc(C(=O)/C=C/c2ccc(Br)cc2)cc1 | 57.9% | 87.4% | 85.8% | 97.6% | 25.3% | -32.4% (active) | 94.4% | 72% | 71.1%
5 | Nc1nnc(-c2c[nH]c3ccc(F)cc23)c(-c2c[nH]c3ncccc23)n1 | 31.7% | 46.7% | 60.9% | 73.6% | 34% | 25% | 97.9% | 49.5% | 54.1%
6 | COc1ccc(-c2nc(S(=O)(=O)c3ccc(C)cc3)c(S(=O)(=O)CC(=O)N(C)Cc3ccccc3)o2)cc1 | -57.8% (active) | 72.6% | 32% | 9.27% (active) | 7.73% (active) | 6.34% (active) | 46.6% | 57.5% | -38.8% (active)
7 | CCOc1ccc(Nc2nc3ccccc3nc2Nc2ccc(OCC)cc2)cc1 | 32.1% | 70.7% | 52.9% | 75.5% | 32.9% | 17.8% | 90.2% | 47.4% | 25.4%
8 | CN1CCc2c(sc3ncnc(N/N=C/c4cn(-c5ccccc5)nc4-c4ccc(Cl)cc4)c23)C1 | 35.9% | 41.1% | 41.9% | 10.8% | -31.6% (active) | 2.65% (active) | 5.24% (active) | 21.6% | -55.4% (active)
9 | CONC[C@]1(C)C=C2C(=O)[C@](C)(O)C3(CC3)C(C)=C2[C@H]1O | 0.0161% (active) | -63.6% (active) | -84.7% (active) | 3.2% (active) | -36.3% (active) | 14.5% | -76.9% (active) | 7.08% (active) | -90.8% (active)
10 | CN1C(=O)N(C)C2SC(N/N=C/C=C/c3ccccc3)=NC21 (configuration not stated) | 61.8% | 64.1% | -19.6% (active) | 63.9% | 27.6% | 71.6% | 85.3% | 58% | -4.12% (active)
11 | COc1ccc2[nH]c(=O)c(CSc3ccc(Nc4nccc(-c5ccc(Cl)cc5)n4)cc3)cc2c1 | 78.6% | 104% | 111% | 105% | 84.5% | 78.9% | 115% | 102% | 97.9%
12 | CC(=O)Nc1ccc(-c2cn(-c3cccc(C(=O)Nc4ccc(F)c(C(F)(F)F)c4)c3)nn2)cn1 | 88.2% | 103% | 59.7% | -8.11% (active) | 4.2% (active) | 14.7% | 62% | 28.4% | 42.8%
13 | CCOC(=O)C1=C(N)N(c2ccccc2)C2=C(C(=O)CC(C)(C)C2)C1c1ccccc1OC (configuration not stated) | 92.7% | 105% | 112% | 107% | 89.7% | 101% | 101% | 113% | 88.7%
14 | CCOC(=O)CNC(=O)CN(Cc1ccccc1)C(=O)[C@@]1(C)CCC[C@]2(C)[C@H]3CC4C(C(C)C)=C[C@]3(CC[C@H]21)[C@@H]1C(=O)CCC(=O)[C@H]41 | 52.2% | 67.8% | 70.6% | 49.8% | 13.1% | 36.5% | 37.8% | 77.7% | 3.12% (active)
15 | O=C(NO)c1ccc(CN2CCN(c3nc(-c4ccccc4)c4ccccc4n3)CC2)cc1 | 8.88% (active) | 35.8% | 27.8% | 15.6% | 9.79% (active) | 18.9% | 12.6% | 18.7% | -14.2% (active)
16 | CCOc1ccc(/C=N/NC(=O)Cn2nc(Cc3ccc([N+](=O)[O-])cc3)c3onc(C)c3c2=O)cc1 | 8.58% (active) | 55.2% | 49.7% | 15.2% | 9.23% (active) | -26% (active) | 29% | 51.3% | -30.7% (active)
17 | COc1ccc(C(=O)/C=C/c2ccc(Cl)c(C(F)(F)F)c2)cc1S(N)(=O)=O | -82.6% (active) | -82.3% (active) | -96.4% (active) | -94.7% (active) | -93.6% (active) | -71.6% (active) | -88.3% (active) | -43.7% (active) | -93.4% (active)
18 | O=C1Nc2ccc(F)cc2/C1=C/c1cccc(OCc2ccccc2)c1 | 13.8% | 23% | 5.74% (active) | 8.79% (active) | 3.46% (active) | 10.1% | 45.8% | 19% | -22.3% (active)
19 | O=C1NC(=NC23CC4CC(CC(C4)C2)C3)N/C1=C\c1ccc2ncccc2n1 | -9.66% (active) | -81.3% (active) | -11.4% (active) | 2.73% (active) | -19.4% (active) | 17.9% | 3.26% (active) | -0.698% (active) | -63% (active)
20 | CC1=N/C(=C\c2ccc(N(C)C)cc2)C(=O)N1CCc1ccc(S(N)(=O)=O)cc1 | 83.2% | 92.7% | 110% | 112% | 91.8% | 94.3% | 97.5% | 104% | 110%
21 | COc1cc(C2CC(c3ccccc3)=Nc3c(N)nc(N)nc3N2)ccc1Oc1nc(Nc2ccc(F)cc2)nc(N(C)C)n1 (configuration not stated) | 54.4% | 45% | 15.4% | 44.6% | 2.04% (active) | 3.43% (active) | 47.7% | 31.6% | 1.47% (active)
22 | CC(=C(c1ccc(OCCCN(C)C)cc1)c1ccc(OCCCN(C)C)cc1)c1ccccc1 | -84.9% (active) | -69% (active) | -98.1% (active) | -44.9% (active) | -82.2% (active) | -10.4% (active) | -94.8% (active) | -93% (active) | -93.9% (active)
23 | COc1ccc(C(=O)CSc2nnc(-c3c[nH]c4ccccc34)n2-c2ccccc2)cc1 | 56.7% | 24.7% | 69.1% | 86.3% | 45.6% | 52.5% | 77.8% | 88.1% | 59.8%
24 | CCOC(=O)C1NN(c2ccc(S(N)(=O)=O)cc2)c2nc3nc(-c4cccs4)cc(-c4cccs4)c3c(=O)n21 (configuration not stated) | 85.4% | 50.1% | 106% | 93.1% | 74.2% | 81.2% | 107% | 69.7% | 99.5%
25 | NC1=NC(c2ccccc2Cl)N=C(Nc2nn[nH]n2)N1 (configuration not stated) | 99.1% | 107% | 102% | 106% | 93.3% | 103% | 104% | 100% | 103%
26 | Cc1ccc2nc(-c3ccc(-c4nnc(SCC(=O)Nc5ccc(Br)cc5)o4)cc3)[nH]c2c1 | 50.8% | 86.8% | 59.9% | 82.8% | 45.1% | 67.4% | 105% | 70.4% | 80.6%
27 | COc1cc(NC(=O)c2cc(-c3ccc(F)cc3F)ccc2O)cc(OC)c1OC | -10.1% (active) | 4.31% (active) | 36.2% | 55.3% | 38.9% | 42.5% | 63.9% | 29.8% | 15%
28 | N#Cc1c(NC(=O)c2cccc(C(F)(F)F)c2)sc2c1CCC(O)=C2 | 16.5% | 44.6% | 9.7% (active) | 35.4% | 27.9% | 40.4% | 36.3% | 23.1% | -18.6% (active)
